The other results are listed elsewhere or left out. The hit rate among all sequences tested is not known here.
Molecular target: furin, P09958
Test: furin cleavage Z-score vs untreated control; higher = more cleavage, active = 3.5 or more, inactive = 1 or less, 8 variable residues between constant flanks
Experimental: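 Multiplexed peptide-cDNA fusion cleavage assay. 8-mer variable peptides flanked by constant Cys-Ala (N-term) and Ala-Gly-Asn-Ala-Ser-Ala-Ser-Ala (C-term) and conjugated to a cDNA oligonucleotide were bead-immobilised via the N-terminus. They were treated with purified furin at a 1:10 enzyme:substrate ratio in 50 mM HEPES pH 7.5, 1 mM CaCl2, 100 mM NaCl for 7.5, 15 or 30 min. Released cDNA was counted by next-generation sequencing, and log counts versus no-furin controls were lowess-adjusted and converted to robust Z-scores.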

Sequence of furin, P09958 (P09958 whole entry): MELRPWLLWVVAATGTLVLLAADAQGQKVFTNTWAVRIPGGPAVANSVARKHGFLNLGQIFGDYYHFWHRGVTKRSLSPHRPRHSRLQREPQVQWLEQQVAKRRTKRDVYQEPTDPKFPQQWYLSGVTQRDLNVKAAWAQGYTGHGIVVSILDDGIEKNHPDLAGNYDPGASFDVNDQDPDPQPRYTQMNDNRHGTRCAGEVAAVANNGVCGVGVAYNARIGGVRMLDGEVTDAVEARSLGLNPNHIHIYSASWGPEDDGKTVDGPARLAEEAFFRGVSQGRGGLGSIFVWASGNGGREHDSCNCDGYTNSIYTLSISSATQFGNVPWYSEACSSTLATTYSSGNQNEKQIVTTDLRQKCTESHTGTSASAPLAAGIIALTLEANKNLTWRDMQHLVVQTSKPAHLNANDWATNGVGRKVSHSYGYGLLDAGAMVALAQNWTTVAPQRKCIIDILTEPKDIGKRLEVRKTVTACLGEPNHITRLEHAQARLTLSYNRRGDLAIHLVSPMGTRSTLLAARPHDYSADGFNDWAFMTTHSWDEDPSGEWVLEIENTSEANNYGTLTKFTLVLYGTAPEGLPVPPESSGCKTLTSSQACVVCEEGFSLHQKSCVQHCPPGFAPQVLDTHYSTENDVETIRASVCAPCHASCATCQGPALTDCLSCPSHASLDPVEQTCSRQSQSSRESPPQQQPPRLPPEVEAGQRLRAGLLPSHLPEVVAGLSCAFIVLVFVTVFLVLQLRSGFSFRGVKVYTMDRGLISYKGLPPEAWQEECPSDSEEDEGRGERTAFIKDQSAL

Sequence	furin cleavage Z-score (7.5 min)	furin cleavage Z-score (15 min)	furin cleavage Z-score (30 min)
CAMVVTSTWVAGNASASA [HC2146]	-1.12 (inactive)	-1.84 (inactive)	-2.22 (inactive)
CAIGTVLDQAAGNASASA [HC825]	-1.51 (inactive)	-1.57 (inactive)	-0.129 (inactive)
CARSKRRWVIAGNASASA [FS-2812]	-0.553 (inactive)	-0.688 (inactive)	0.146 (inactive)
CARQKKGVVPAGNASASA [FS-2749]	0.952 (inactive)	-0.837 (inactive)	-1.72 (inactive)
CARQKRDWIWAGNASASA [FS-2751]	3.51 (active)	5.26 (active)	8.38 (active)
CARRKRDWVIAGNASASA [FS-2778]	3.18	5.46 (active)	8.57 (active)
CARHKRLSYQAGNASASA [FS-3255]	-1.36 (inactive)	-0.609 (inactive)	1.23
CARQKRDPAFAGNASASA [FS-2289]	2.9	3.65 (active)	5.36 (active)
CARHKRQSGVAGNASASA [FS-2211]	5.97 (active)	7.29 (active)	6.66 (active)
CARRCRASGVAGNASASA [HC1509]	-1.17 (inactive)	-0.493 (inactive)	-0.69 (inactive)
CARQKRGWMWAGNASASA [FS-2169]	-0.547 (inactive)	2.65	3
CACLEVVTSTAGNASASA [HC2280]	-1.07 (inactive)	-0.98 (inactive)	0.458 (inactive)

— the supplement of paper PMC3545927
